These results are taken from PubChem BioAssay (NCI).

Assay in all cases: NCI-60 one-dose screen, 48 h (100 = growth as untreated, 0 = no growth, -100 = all killed)
Details in all cases: 10 µM unless noted

For experiment [1], the system named is SK-MEL-2 melanoma.
For experiment [2], the system named is EKVX NSCLC.
Experiment [3] has as its system SN12C renal.
The test system of experiment [4] is UO-31 renal.
Experiment [5] has as its system ACHN renal.
Experiment [6] concerns CAKI-1 renal.
Experiment [7] relates to A498 renal.
Experiment [8] relates to CCRF-CEM leukemia.
The subject of experiment [9] is MOLT-4 leukemia.
Experiment [10] concerns RPMI-8226 leukemia.
In experiment [11] the test system is OVCAR-8 ovarian.
Experiment [12] has as its system OVCAR-5 ovarian.
Experiment [13] deals with OVCAR-4 ovarian.
Experiment [14] relates to SK-OV-3 ovarian.
The test system of experiment [15] is IGROV1 ovarian.
Experiment [16] concerns OVCAR-3 ovarian.
The subject of experiment [17] is HS 578T breast.
Experiment [18] has as its system NCI/ADR-RES ovarian.
Experiment [19] deals with TK-10 renal.
Experiment [20] relates to SR leukemia.

This is part of a sample that, as a whole, favours compounds with a hit. Of some 83,000 tested, about 20% had one in any assay.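 Negative percent growth values reflect cell death: -40 means 40% of the cells present at the start died, and -100 means all died.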 Unmarked numbers belong to inactive results. Activity calls are given as the source filed them. How the source made its calls: active means growth percent below 10; inactive means the rest.

With `CC(=O)O[C@H]1CC[C@]2(C)[C@H]3CC=C4[C@@H]5CC(C)(C)CC[C@]5(C(=O)NCCNCCN)CC[C@@]4(C)[C@]3(C)CC[C@H]2C1(C)C`, the growth in [1] was 82.5%; in experiment [2], 28.8%; in experiment [3] it was -89.9% (active); in experiment [4], -91.6% (active); in [5], -100% (active); in [6] it was -68.7% (active). In addition, the growth is 38.6% in experiment [7]; -40.1% (active) in [8]; -39.9% (active) in experiment [9]; -44.4% (active) in experiment [10]; -85.3% (active) in experiment [11]; -87.7% (active) in experiment [12]. Besides, the growth in experiment [13] is -25% (active); in experiment [14], 95.8%; in experiment [15] it was -63.9% (active); in experiment [16], -91.4% (active); in [17], 80.6%; in experiment [18], -86% (active).
With `COc1ccccc1Nc1nc(-c2cc3cccc(C(F)(F)F)c3oc2=O)cs1`, the growth was 26.8% in [1]; 36.1% in experiment [2]; 52% in experiment [4]; 67.9% in [19]; 24.6% in experiment [5]; 9.18% (active) in experiment [6]. For the same molecule, the growth in experiment [7] is -9.67% (active); in [8], 7.96% (active); in experiment [9], 14.9%; in experiment [20] it was 10.2%; in experiment [10], 16.8%; in experiment [11], 9.28% (active). Also, the growth in experiment [12] is 67%; in experiment [13], 37.1%; in experiment [14], 31.3%; in experiment [15], 22.9%; in experiment [16] it was -21.7% (active); in experiment [17] it was 31.4%. Also, the growth in experiment [18] is 15%.
In the case of `C(=C\c1nccc2c1[nH]c1ccccc12)/c1ccccc1`, the growth in experiment [1] is 37.4%; in experiment [2], 38.3%; in experiment [3] it was 46.2%; in [4], 13.2%; in experiment [5] it was 35.6%; in experiment [6], -8.56% (active). For the same molecule, the growth was 40.4% in experiment [7]; 49.1% in experiment [9]; 82.7% in experiment [20]; 26.1% in experiment [11]; 62.9% in [12]; 14.9% in experiment [13]. Moreover, the growth in [14] was 24.7%; in [15] it was -15.9% (active); in [16], -13.3% (active); in experiment [17], 29.2%; in experiment [18], 15.5%.
Consider `COc1cccc(-c2nn(C(C)(C)C)cc2-c2ccnc(NCCCNS(=O)(=O)c3ccc(C)cc3)c2)c1`, for which the growth in experiment [1] was 108%; in [2], 100%; in [3], 103%; in [4], 85.3%; in [5], 102%; in experiment [6], 92.8%. Also, the growth in experiment [7] was 94%; in experiment [8] it was 94.6%; in experiment [9], 103%; in experiment [10], 99.3%; in [11] it was 103%; in experiment [12], 105%. For the same molecule, the growth is 103% in experiment [13]; 113% in [14]; 111% in experiment [15]; 122% in experiment [16]; 103% in [17]; 98.4% in experiment [18].
On to `COC(=O)[C@]12CCC(C)(C)C[C@H]1[C@H]1C(=O)C[C@@H]3[C@@]4(C)c5c([nH]c6ccccc6c5=O)C(C)(C)[C@@H]4CC[C@@]3(C)[C@]1(C)CC2`, for which the growth in [1] is 75.5%; in experiment [2], 52.4%; in experiment [3] it was 70%; in experiment [4], 67.2%; in [5] it was 53%; in [6], 50.7%. Moreover, the growth in experiment [7] is 69%; in experiment [8] it was 59.5%; in experiment [9], 43.5%; in experiment [10], 34.9%; in experiment [11], 59.2%; in [12] it was 80.7%. The growth was 49% in experiment [13]; 86.4% in experiment [14]; 94.5% in [15]; 63.2% in experiment [16]; 87.1% in experiment [17]; 49.6% in experiment [18].
As to `O=C(/C=C/c1cccc([N+](=O)[O-])c1)c1ccc(O)c(CN2CCN(c3cc4c(cc3F)c(=O)c(C(=O)O)cn4C3CC3)CC2)c1`, the growth in experiment [1] was 88.3%; in experiment [2] it was 52.8%; in experiment [3], 32.5%; in [4], -29.7% (active); in [5], 8.06% (active); in experiment [6], 42.3%. The growth in experiment [7] was 97.2%; in [8], 0.194% (active); in [9], 2.37% (active); in experiment [10] it was -25.6% (active); in [11], 27.4%; in experiment [12], 12.4%. Moreover, the growth in [13] is 37.4%; in experiment [14], 72.9%; in experiment [15], 28.8%; in experiment [16], 7.92% (active); in experiment [17], 51.9%; in experiment [18], 10.7%.
Consider `COc1cc(C(=O)/C=C/c2cccnc2Nc2ccc(Cl)cc2)cc(OC)c1OC`, for which the growth is -65% (active) in [1]; 23.7% in experiment [2]; -58.7% (active) in experiment [3]; -99.3% (active) in [4]; -97.1% (active) in [5]; -6.13% (active) in [6]. In addition, the growth is -10.8% (active) in [8]; -6.63% (active) in experiment [9]; 5.22% (active) in experiment [20]; -30.2% (active) in experiment [10]; -17.6% (active) in [11]; -78.3% (active) in experiment [12]. Moreover, the growth in [13] was -90.4% (active); in experiment [14], -5.2% (active); in experiment [15], -60.9% (active); in experiment [16], -97.1% (active); in experiment [17], 29.4%; in experiment [18], 3.59% (active).
Turning to `COc1ccc2c(c1)C(=O)/C(=C/c1cccnc1)CC2`, the growth in experiment [1] was 97.7%; in experiment [2], 96.5%; in experiment [4], 92.3%; in experiment [19] it was 97.7%; in experiment [5] it was 88.5%; in experiment [6] it was 90.8%. The growth in experiment [7] is 100%; in experiment [8], 68%; in [9] it was 82.4%; in [20], 30.7%; in experiment [10] it was 1.31% (active); in experiment [11], 96.8%. In addition, the growth in experiment [12] is 93%; in experiment [13] it was 93.4%; in experiment [14] it was 101%; in experiment [15], 101%; in [16] it was 98.6%; in experiment [17], 115%. In addition, the growth in [18] is 94.8%.
